Experimental findings from PubChem BioAssay (NCI) are described below.

This is part of a sample that, as a whole, favours compounds with a hit. Of some 83,000 tested, about 20% had one in any assay.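 How to read the values: 0–100, growth inhibition (40 = 60% inhibited); 0, no net growth; -100 to 0, cell death (-40 = 40% of starting cells died; -100 = all dead).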 Calls of active or inactive are those of the source.

The subject of the experiment is UO-31 renal. Put plainly: NCI-60 one-dose screen, 48 h (100 = growth as untreated, 0 = no growth, -100 = all killed). Conditions: 10 µM unless noted. As to the method: Growth inhibition of the UO-31 human tumor cell line is measured as a screen for anti-cancer activity. Cells are grown in 96 well plates and exposed to the test compound for 48 hours. Compounds are tested at a single concentration, which is 10^-5 M for most compounds. The reported endpoint is percent growth (GI% or GIPRCNT), where numbers from 0 - 100% represent growth inhibition, and numbers from -100% - 0 represent cell death. For example, a value of 40 represents 60% growth inhibition. A value of 0 means no net growth occurred over the course of the experiment. A value of -40 indicates 40% of cells at the beginning of the experiment died by the end of the experiment. A value of -100 means all cells are dead at the end of the experiment.
NCI-60 Human Tumor Cell Lines Screen was performed using the standard one-dose NCI protocol, which is described in more detail at https://dtp.cancer.gov/discovery_development/nci-60/default.htm.
Compounds with GIPRCNT values below 10 were considered active. Activity score was based on GIPRCNT using the following formula: […]
Score is 0 for GIPRCNT values of 100 or above, 50 for GIPRCNT values of 0, and 100 for GIPRCNT values of -100.
`Cn1cc(-c2cc3nc(-c4c[nH]c5ccc(Cl)cc45)cc(N)n3n2)c2ccccc21`: the growth was -98.6% (active). The figure for `Cc1ccc(C(=O)C(c2c[nH]c3ccccc23)c2c[nH]c3ccccc23)cc1` is 26.4% (inactive). As to `CC(C)CSc1nc(NCCc2c[nH]c3ccccc23)c(C#N)c(-c2ccc(Cl)cc2)n1`, the growth was 65.1% (inactive). The result for `CCCCn1c(O)c(N=Nc2nc(-c3cc4ccccc4oc3=O)cs2)c2cc(Br)ccc21` reads 85% (inactive); that for `CN(C)c1ccnc(NCCCSC(c2ccccc2)(c2ccccc2)c2ccccc2)c1`, 28.9% (inactive). The figure for `COc1ccc(C(=O)/C=C/c2cccc(Cl)c2Cl)cc1S(N)(=O)=O` is -81.3% (active). The figure for `COc1ccc2oc(=O)c(C3(C)NC(=O)c4c(/C=C/C(=O)OC(C)(C)C)cccc4N3)cc2c1` (stereo not given) is 25% (inactive); for `O=C(CCN1C(=O)/C(=C/c2ccc(F)cc2)SC1=S)N1CCOCC1` it is 51.1% (inactive). As to `COc1ccc(-c2nc3cc(C)ccc3n2CC(=O)N=Nc2c(O)[nH]c3ccc(Br)cc23)cc1`, the growth was 53.5% (inactive).

Take `Cc1ccc(S(=O)(=O)c2nc(S(=O)(=O)c3ccc(C)cc3)c(N3CCC(O)CC3)s2)cc1`: the growth was 73.7% (inactive). The figure for `COc1cc(C2CC(c3ccc(S(=O)(=O)NCCNc4nc(Nc5ccc(F)cc5)nc(N(C)C)n4)cc3)=Nc3c(N)nc(N)nc3N2)cc(OC)c1OC` (stereo not given) is 86.1% (inactive); for `Cn1cc(-c2nc(N)nnc2-c2c[nH]c3ccc(F)cc23)c2cc(Br)cnc21` it is 6.23% (active).

For `COc1cc2c(c(OC)c1OC)C(=O)CC(c1cccc(NC(=O)c3cccc(NC(=O)[C@H](C)NC(=O)OC(C)(C)C)c3)c1)O2` (stereo not given in full), the growth was 44.1% (inactive).

With `O=C(NN1C(=O)/C(=C/C=C/c2ccc([N+](=O)[O-])o2)SC1=S)c1ccccc1O`, the growth was -99.5% (active). The figure for `COc1cc2c3c(n(CCCN4CCC[C@@H]4CO)c(=O)c2cc1OC)-c1cc2c(cc1C3=O)OCO2` is -92.5% (active); for `CC12CC[C@@H]3[C@]4(C)COC(c5cn[nH]c5-c5ccc(Cl)cc5)O[C@@H]4CC[C@@]3(C)[C@@H]1CC(C1=CCOC1=O)O2` (stereo not given in full) it is 21% (inactive); for `COc1ccc(NC(=O)[C@@H](N)Cc2ccccc2)cc1C(=O)Nc1cccc(C2CC(=O)c3c(cc(OC)c(OC)c3OC)O2)c1` (stereo not given in full) it is 33.8% (inactive). With `NS(=O)(=O)c1ccc(-n2cc(-c3cccc(NC(=O)c4cc(N5CCOCC5)cc(C(F)(F)F)c4)c3)nn2)cc1`, the growth is 80.3% (inactive). The figure for `COc1ccc(NC(=O)Nc2ccc(OCc3ccc(F)cc3)cc2)cc1` is 26.3% (inactive).

Regarding `O=C(NN1C(=O)/C(=C/C=C/c2ccc([N+](=O)[O-])o2)SC1=S)c1ccc(Cl)cc1`, the growth is -100% (active).

Turning to `CCS(=O)(=O)N1CCCC(C(=O)Nc2nc3ccc(NC(=O)c4ccc(F)c(OC)c4F)cc3s2)C1` (stereo not given), the growth is 54.5% (inactive). Consider `C=C1CC[C@@H]2[C@]3(C)COC(c4cn[nH]c4-c4cccc(Cl)c4)O[C@@H]3CC[C@@]2(C)[C@@H]1C/C=C1/C(=O)OCC1O` (stereo not given in full), for which the growth was -94.4% (active). As for `COc1c(F)ccc(C(=O)Nc2ccc3nc(NC(=O)C4CCCN(S(=O)(=O)c5cccc(C(F)(F)F)c5)C4)sc3c2)c1F` (stereo not given), the growth is 74.8% (inactive).

As to `O=c1c2ccccc2nc(-c2ccccc2)n1/N=C/c1ccc2ccccc2c1`, the growth was 58.5% (inactive). The figure for `CN1CCc2c(sc3ncnc(N/N=C/c4ccc(Cl)cc4Cl)c23)C1` is -95.7% (active); for `Cc1cccc(NC(=O)[C@]23CCC(C)(C)CC2C2=CCC4[C@@]5(C)C[C@@H](O)[C@H](O)[C@@](C)(CO)C5CC[C@@]4(C)[C@]2(C)CC3)c1` (stereo not given in full) it is 14.3% (inactive). The figure for `COc1ccc(-c2ccc(SCC(=O)NCCc3ccc(S(N)(=O)=O)cc3)nn2)cc1` is 76.8% (inactive); for `NS(=O)(=O)c1ccc(-n2cc(-c3cccc(NC(=O)c4cc(Cl)cc(Cl)c4)c3)nn2)cc1` it is 115% (inactive); for `Cc1c(C(=O)NNC(=O)Nc2ccc(Cl)cc2)nnn1-c1ccc(Br)cc1` it is 75.7% (inactive). With `CCOC(=O)C1=C(N)N(c2ccccc2)C2=C(C(=O)CC(C)(C)C2)C1c1cccc(Cl)c1Cl` (stereo not given), the growth is 75.5% (inactive).

As for `COc1ccc(C(=O)/C=C/c2ccc3ccccc3c2)cc1S(N)(=O)=O`, the growth was -87.2% (active).

Take `Cc1ccc(-c2nnc3ccc(N/N=C/c4ccccc4)nn23)cc1`: the growth was 84.5% (inactive). The figure for `COc1ccc(C2CC(c3ccc(S(=O)(=O)NCCNc4nc(Nc5ccc(F)cc5)nc(N(C)C)n4)cc3)=Nc3c(N)nc(N)nc3N2)cc1` (stereo not given) is 86.2% (inactive); for `C#CCOc1ccc(/C=N/Nc2nc(-c3cc4cc(OC)ccc4oc3=O)cs2)cc1OC` it is 87.7% (inactive); for `CC(=O)OC[C@@]1(C)C2CC[C@]3(C)C(CC=C4C5CC(C)(C)CC[C@]5(C(=O)Nc5ccc(Br)cc5)CC[C@]43C)[C@@]2(C)C[C@@H](OC(C)=O)[C@@H]1OC(C)=O` (stereo not given in full) it is 37.2% (inactive).

Consider `O=C(Nc1ccc(C(F)(F)F)cc1)Nc1ccc2oc(=O)ccc2c1`, for which the growth was -10.3% (active).

`COc1ccc2cc([C@H](C)C(=O)N/N=C/c3ccc(Br)cc3)ccc2c1`: the growth is 83.3% (inactive). The result for `COc1ccc(-c2nnc3ccc(N/N=C/c4ccc(C)cc4)nn23)cc1` reads 33.5% (inactive). The figure for `CCOC(=O)/C=C/c1cccc2c1C(=O)NC(C)(c1cc3cc(Cl)ccc3oc1=O)N2` (stereo not given) is 11.7% (inactive); for `Cc1cc(C)cc(C(=O)Nc2cccc(-c3cn(-c4ccc(S(N)(=O)=O)cc4)nn3)c2)c1` it is 68.2% (inactive).
